Experimental findings from PMC7819943, “Rice protein-binding microarrays: a tool to detect cis-acting elements near promoter regions in rice” are described below.

In all, about 35,000 sequences were measured (“fluorescence intensity (a.u.)”: median about 10,000, highest 2% from about 52,000 on). Many of the other results were omitted from the sample, so the highest values are more common in it than they were.

In this assay the target is T1, OsWOX13 (Oryza sativa, UniProt Q5QMM3 1-267).
T1 sequence: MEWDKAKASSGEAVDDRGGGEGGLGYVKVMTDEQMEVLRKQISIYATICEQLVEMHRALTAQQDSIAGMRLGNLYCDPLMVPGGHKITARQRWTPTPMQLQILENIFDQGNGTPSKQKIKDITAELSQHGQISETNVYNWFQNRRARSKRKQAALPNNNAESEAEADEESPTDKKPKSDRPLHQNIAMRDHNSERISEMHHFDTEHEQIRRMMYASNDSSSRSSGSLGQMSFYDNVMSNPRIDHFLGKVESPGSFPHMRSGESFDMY
In words: protein-binding microarray (RPBM); PBS, 2% BSA, 51.3 ng/ul salmon testes DNA, 50 uM zinc acetate, 200 nM TF, 25 C, 1 h; high values mean tight binding. The note with it: protein: recombinant; tags: N-terminal polyhistidine and DsRed monomer fusion (pET32a); label: CyDye5-dUTP incorporated in the synthesized complementary strand; 3' TTTTT single-stranded linker to array surface; dsDNA, one strand shown. The method, boiled down:
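For the binding signal, per-feature fluorescence intensity was read in arbitrary units on an Axon 4000B scanner. Before scanning, a 2% BSA-blocked custom Agilent array made double-stranded with Cy5-dUTP was washed after 1 h at 25 °C with 200 nM protein and 50 µM zinc acetate. The proteins were Ni–NTA-purified transcription factors with N-terminal polyhistidine and DsRed fusions, expressed in E. coli BL21-CodonPlus.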
On to “CTAAAATTACATATGTAATTTAGGCACTTACATATGTAATCGGAGTCACCTAGTGCAG”, for which the binding signal is 19500 fluorescence intensity (a.u.). The result for “ACTTGCATGCTTAATTGATTTAGTTGGTGACCTTATATCTCGGAGTCACCTAGTGCAG” reads 37800 fluorescence intensity (a.u.); that for “AAACATTAATTAATACCATAATAGTTAGGTGACAATTGACCGGAGTCACCTAGTGCAG”, 27100 fluorescence intensity (a.u.). On to “CTTGTCTTATTTGATTGTTGCATTTACATTTATGCAATTTCGGAGTCACCTAGTGCAG”, for which the binding signal is 9350 fluorescence intensity (a.u.). Under “GGTGGATGAGAATGGATTGAATGAAAACAACAACATATTACGGAGTCACCTAGTGCAG” stands 7970 fluorescence intensity (a.u.); under “AATGTGTTAGCGTTTAATTTGCGATTGGATTTGTTTCAGGCGGAGTCACCTAGTGCAG”, 3560 fluorescence intensity (a.u.); under “CTGGATTGATTGGGAGTGTTGGGTTTCGGGCTAGATCTGGCGGAGTCACCTAGTGCAG”, 65200 fluorescence intensity (a.u.). Under “ACAATCTTATAGCTAATTTATTATATATGTTAGCTTTAAGCGGAGTCACCTAGTGCAG” stands 4320 fluorescence intensity (a.u.); under “ACTTTTCTATTTAATTTTATCTATTTTCTTAATAACTATGCGGAGTCACCTAGTGCAG”, 4340 fluorescence intensity (a.u.); under “GTGATTTTGTTAAACTTAGGCTGCTTGTTTCATCAATTGCCGGAGTCACCTAGTGCAG”, 3740 fluorescence intensity (a.u.). The result for “TCTCTATAATTAAACATTCCAATTTCGAAAATGTTGTTAGCGGAGTCACCTAGTGCAG” reads 8580 fluorescence intensity (a.u.); that for “GACAAATTATGGCATTTTAAAATCCAAAATATGGAAAGGGCGGAGTCACCTAGTGCAG”, 14600 fluorescence intensity (a.u.); that for “ACAAAATAAAATGATGGGCATTTTCTTCAGTTACAATTTCCGGAGTCACCTAGTGCAG”, 3910 fluorescence intensity (a.u.). Turning to “GCGAAATTAATCTTTTGGTTGTTTCTACCTTTGCTCTGATCGGAGTCACCTAGTGCAG”, the binding signal is 5540 fluorescence intensity (a.u.). Under “ATCGGAGACTGACTGAGTGAAGGTTGGTTGGTTCACACTTCGGAGTCACCTAGTGCAG” stands 4540 fluorescence intensity (a.u.); under “AATTGCTGTTGATTTGCCACTACCACTCTCCCCAACAAGTCGGAGTCACCTAGTGCAG”, 6370 fluorescence intensity (a.u.); under “GTAATTATAATTTATTTTGTTATGAGTTGTTTTATCACTCCGGAGTCACCTAGTGCAG”, 6220 fluorescence intensity (a.u.).

Take “CATATAAATTGACAACTTCTACTTAAACCTGACATGTGGGCGGAGTCACCTAGTGCAG”: the binding signal was 54500 fluorescence intensity (a.u.). Under “ACTGATTGATTTGGAAGGAGAGAAATACTATGTTGGGTTTCGGAGTCACCTAGTGCAG” stands 63700 fluorescence intensity (a.u.); under “CATTGGAATTGATGATCACATTATACATGGATTTGACCCACGGAGTCACCTAGTGCAG”, 30600 fluorescence intensity (a.u.); under “TGAGTAATTGATAGTGACACGGCTATCCAACCAATCCAGGCGGAGTCACCTAGTGCAG”, 65100 fluorescence intensity (a.u.).

“GATCAAAAGAAATTTGCCAAATTTACTGCTTTGTGATGGGCGGAGTCACCTAGTGCAG”: the binding signal was 3610 fluorescence intensity (a.u.). The result for “GTGACAAACTGACAACAGGTTGTTTAGTTTTCCATGATTACGGAGTCACCTAGTGCAG” reads 4530 fluorescence intensity (a.u.).
